NPC1 prom act: NPC1 promoter activation; AID 485313; hit rate 2.4% among 320,000; Huh7 NPC1 promoter luciferase reporter, 24 h; Potency, µM (highest dose often 9.22 µM), for the others: at the highest dose activation, actives largely listed as activators; note: % of control where 0% means no effect; nearly all actives have a fitted effect of over 60% in size
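Stable NPC1-promoter luciferase Huh7 line; cpd (DMSO) 24 h, 37 °C, 5% CO2; Amplite luciferase reagent 10 min RT; luminescence readout. qHTS format.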
FLuc counter: counter-screen for miR-21 project: firefly luciferase inhibitors or activators | P08659 | purified FLuc, Km substrates, luminescence inhibition | Potency, µM (series often up to 57.5 µM), for inactives: top-dose activity change, negative = inhibition, hits mostly inhibitors | hit rate 6.9% among 360,000 | AID 588342;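 note: plate controls were vehicle for no effect and reference inhibitor for full effect; nearly all actives have a fitted effect of over 55% in size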
Target sequence (P08659 whole entry, looked up): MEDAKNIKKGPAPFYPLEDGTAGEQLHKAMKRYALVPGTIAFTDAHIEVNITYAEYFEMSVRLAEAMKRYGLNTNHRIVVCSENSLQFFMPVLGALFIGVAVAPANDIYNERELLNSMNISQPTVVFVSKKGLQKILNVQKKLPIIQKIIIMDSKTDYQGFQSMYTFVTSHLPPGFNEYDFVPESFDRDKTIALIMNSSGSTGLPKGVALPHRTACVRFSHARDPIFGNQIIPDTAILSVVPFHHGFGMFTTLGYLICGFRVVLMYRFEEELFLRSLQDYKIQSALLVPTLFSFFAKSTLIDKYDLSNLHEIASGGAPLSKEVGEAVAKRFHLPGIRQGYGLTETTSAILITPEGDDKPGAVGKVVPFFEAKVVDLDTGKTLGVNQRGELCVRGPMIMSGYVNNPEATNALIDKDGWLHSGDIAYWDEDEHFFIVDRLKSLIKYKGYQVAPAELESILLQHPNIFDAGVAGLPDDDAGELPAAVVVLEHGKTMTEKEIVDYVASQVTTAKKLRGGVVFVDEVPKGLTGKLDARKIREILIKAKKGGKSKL
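Purified P. pyralis luciferase, 10 nM final, with Km-level 10 uM D-luciferin and 10 uM ATP in 50 mM Tris acetate pH 7.5, 10 mM Mg acetate, 0.01% Tween-20, 0.05% BSA; 6-point qHTS titration about 60 µM downward; luminescence read.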
Rab9 promoter act: Rab9 promoter activation | Huh7 Rab9 promoter-luciferase reporter, luminescence, 24 h | hit rate 2.8% among 320,000 | Potency, µM (titrated, usually from 9.22 µM), for inactives: top-dose activation, negative = inhibition, hits mostly activators; note: % of control where 0% means no effect; nearly all actives have a fitted effect of over 60% in size
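Huh7 cells stably carrying Rab9 promoter–luciferase reporter, plated 1500 cells/well, compound added after 2 h and incubated 24 h at 37 °C; luciferase luminescence then read after 10 min with detection reagent.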
KinaseGlo FLuc: blocks Kinase-Glo luciferase, a counter-screen artifact; Q27757; Kinase-Glo luciferase, ATP luminescence, 8 min; Potency, µM (titrated, usually from 38.3 µM), for the others: top-dose activity change, negative = inhibition, actives largely listed as inhibitors; hit rate 0.28% among 200,000; note: % is set by controls: 0 for no effect and ±100 for the full control effect; nearly all actives have a fitted effect of over 60% in size
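Compound is pinned into ATP-containing buffer (10 uM ATP, imidazole pH 7.2, 7 mM MgCl2). Kinase-Glo luciferase reagent is then added. Light output is recorded following an 8-min room-temperature incubation.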
ELG1 genotox: genotoxicity induction in ELG1-luciferase HEK293T cells | HEK293T ELG1-luciferase reporter, luminescence, 16 h | Potency, µM (highest dose often 46 µM), without a hit: at the top dose activity change, positive = activation, hits mostly activators | hit rate 1.3% among 330,000 | AID 504466; note: % of control where 0% means no effect; nearly all actives have a fitted effect of over 60% in size
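Reporter readout depends on ELG1 protein level, which increases with genetic stress. After 16 hr compound exposure at 37 °C, luciferase activity was quantified using ONE-Glo.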
SMN2 splice enh: increases expression of the SMN2 splice variant; HEK293 SMN2-luciferase splicing reporter, luminescence, 30-36 h; Potency, µM (top dose mostly 46.1 µM), inactives show at the highest dose activity change, positive = activation, usual class: activators; hit rate 2.8% among 210,000; AID 1458; note: % of control where 0% means no effect; nearly all actives have a fitted effect of over 55% in size
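HEK293 cells carry an SMN2 […]–luciferase reporter in which exon 7 inclusion puts luciferase in frame. Cells were plated 10-12 h before compound addition, then incubated 30-36 h at 37C. ONE-Glo luminescence was read; sodium butyrate at 4.5 mM final served as control.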
Starred values were filed as active, the others as inactive; u = inconclusive; x = not tested or not shown; [ ] = another dose, or the depositor's remark. In the library only some 7.3% were active in any assay of this set; here they are far more common. Calls come from the whole dose curve; as a rule, active = well fitted curve in the direction sought with a large enough effect; inconclusive = small, poorly fitted or top-dose-only effect, or another doubt; inactive = no such curve, though single readings can be large; an effect the other way counts as inactive or inconclusive. Potency is the fitted concentration of half-maximal effect.

SMILES	NPC1 prom act	FLuc counter	Rab9 promoter act	KinaseGlo FLuc	ELG1 genotox	SMN2 splice enh
COc1ccc(/C=C/C(=O)c2c(C)nc3ccccn23)cc1	u	7.6µM*	3.5µM*	-4%	11%	5%
CCOC(=O)c1[nH]c(C)c(C(=O)Nc2ccc(C)c(C)c2)c1C	u	-9%	1.4µM*	2%	11%	18%
CCOC(=O)c1sc(-c2ccc(OC)cc2)cc1N	2.2µM*	u	1.3µM*	-7%	u	x
Cc1ccc(N=C2NC(=O)/C(=C/c3cccn3C)S2)c(C)c1	0%	0%	0%	x	-8%	x
Cc1cccc(N2CCN(S(=O)(=O)c3ccc(F)c(C(=O)Nc4ccc(C(C)C)cc4)c3)CC2)c1C	x	2%	x	x	x	x
CC1=NN(C(N)=S)C(=O)C1N=Nc1cccc(C(=O)O)c1 (stereo not given)	u	4.8µM*	2.5µM*	x	2%	x
Cc1ccc(OCC(=O)N/N=C\c2ccc(C)o2)c(C)c1	-3%	-13%	0%	1%	0%	-2%
NC(=O)c1ccccc1OCC(=O)Nc1ccc2c(c1)CCC2	22%	15µM*	u	x	6%	x
O=C(/C=C/c1ccc2c(c1)OCO2)Nc1cccnc1	2.2µM*	2.4µM*	1.3µM*	-22%	3.7µM*	13µM*
Oc1ccccc1/C=N/Nc1ccnc(SCc2ccccc2)n1	-4%	1%	-41%	-3%	-1%	2%
CN(C(=O)c1cccs1)c1ccc(OCC(=O)Nc2ccc(C(=O)O)cc2)cc1	-3%	17µM*	0%	x	1%	x
Cc1ccnc(NC(=O)c2ccc(C(=O)c3ccccc3)cc2)c1	3.5µM*	0.95µM*	2µM*	x	u	x
CCOc1ccc2oc(=O)cc(CN3CCN(Cc4ccc(F)cc4)CC3)c2c1	x	-8%	x	x	x	-3%
O=C(N/N=C/c1cccnc1)c1ccc([N+](=O)[O-])cc1Cl	-1%	u	-3%	x	-2%	x
CCOc1ccc(C(=O)Nc2nc(C)c(C(=O)OC)s2)cc1	u	0.76µM*	u	x	21µM*	x
CCc1ccc(C(=O)COC(=O)c2n[nH]c3ccccc23)cc1	1.8µM*	3µM*	0.89µM*	-4%	18%	-12%
COc1cccc(NC(=O)c2ccccc2-c2nc(-c3cccc(C)c3)no2)c1	u	17µM*	26%	-3%	1%	-5%
COc1ccc(-c2csc(NC(=O)c3ccccc3F)n2)cc1	1%	u	5%	x	8%	x
CN(Cc1nccn1C)C(=O)c1ccc2nc(Cc3ccccc3F)oc2c1	15%	13µM*	u	x	u	x
O=C(OCC(=O)N1CCOCC1)c1ccccc1OCc1ccccc1Cl	x	x	x	x	1%	x
CCC(C)NC(=O)C1CCCN(c2nc(C)cc(OC)n2)C1 (stereo not given)	1%	0%	-5%	2%	-1%	2%
CCCCN(CCCC)CCCNC(=O)c1cc(-c2ccc(Cl)s2)nc2ccccc12	x	-6%	x	x	x	3%
O=C(NCCc1ccccc1)c1ccc2c(c1)OCO2	u	0.54µM*	u	x	u	x
O=C(N/N=C/C=N/NC(=O)c1ccco1)c1ccco1	0%	-15%	1%	x	-12%	x
Cc1ccc(C)c(N2CCN(C(=O)c3cc4c(=O)oc5ccccc5c4s3)CC2)c1	x	1%	x	x	x	-9%
SMILES	NPC1 prom act	FLuc counter	Rab9 promoter act	KinaseGlo FLuc	ELG1 genotox	SMN2 splice enh
COc1ccc2nc(Nc3ccccc3OC)sc2c1	1.1µM*	0.48µM*	0.35µM*	11µM*	u	2.8µM*
CCC1CN(C(=O)N2CCC(C(=O)NCCc3cc(OC)ccc3OC)CC2)c2ccccc2O1 (stereo not given)	x	-10%	x	x	x	x
O=C(O)COc1ccccc1/C=N/NC(=O)CSc1nnc(SCc2ccc(Cl)cc2)s1	13%	9.5µM*	5%	x	-3%	x
COc1cc(Cl)ccc1OCc1cc(C(=O)N(C)C2CCOC2)no1 (stereo not given)	u	u	27%	x	u	x
CN1CCN(c2ccc(C(=O)c3ccc(F)cc3)cc2)CC1	u	11µM*	3.2µM*	-4%	13µM*	u
CCn1c(C)csc1=NC(=O)c1ccccc1	17%	19µM*	u	0%	7%	-10%
C=CCSc1nc2ccccc2c(=O)[nH]1	1%	-5%	-18%	0%	7%	12%
C/C(=N\Nc1nc2c(s1)CCCC2)c1ccccc1	u	1.1µM*	3.5µM*	-5%	u	11µM*
O=C(O)Cc1ccc(NC(=O)c2ccc(NC(=O)C3CC3)cc2)cc1	-2%	17µM*	19%	x	0%	x
Nc1ccccc1C(=O)NNC(=O)C(=O)/C=C(\O)c1ccccc1	17%	13µM*	21%	x	15%	x
Cc1nc(-c2cccc(NC(=O)Cc3ccccc3)c2)cs1	-2%	u	4%	-2%	-1%	3%
CCCN1CCC(=O)N([C@H](CSc2ccc(C)cc2)CC(C)C)CC1	4µM*	11µM*	u	x	u	x
Cn1ncc2c(Cl)ncnc21	x	x	x	-5%[7.66 µM]	x	-17%[9.22 µM]
Cn1nc(C(=O)Nc2ccc3c(c2)OCCO3)cc1C(=O)O	3%	9.5µM*	-5%	11µM*	13%	-1%
N/C(=N\OC(=O)CCC1CCCC1)c1cccc([N+](=O)[O-])c1	1%	9.5µM*	1%	x	4%	x
COCCn1c(C(F)(F)F)ccc(NC(=O)c2ccccc2)c1=O	1.4µM*	7.6µM*	1.3µM*	x	7.3µM*	x
C/C(=N/NC(=O)c1ccc(C)s1)c1cccc(NC(=O)c2ccoc2C)c1	2%	17µM*	27%	x	-19%	x
O=[N+]([O-])c1ccc(-c2csc(N3CCCCCC3)n2)cc1	u	12µM*	u	x	14%	x
Cc1cc(C)cc(C(=O)Nc2ccc(N3CCCC3)cc2)c1	2.2µM*	1.9µM*	1µM*	-29%	u	8.9µM*
Cc1ccc(NC(=O)C2CCCN(c3ncccn3)C2)cc1C (stereo not given)	u	17µM*	u	x	u	x
CC1=NN(c2ccccc2)C(=O)C1C=Nc1ccc(N(C)C)cc1 (stereo not given)	11%	u	-3%	x	1%	x
Cc1ccc(C(=O)NCCCc2ccccc2)c(Cl)c1	2.5µM*	8.5µM*	2.2µM*	x	u	x
CCc1cc2c(SCC(=O)c3cccs3)ncnc2s1	22%	-12%	7%	0%	23µM*	u
COCCNC(=O)c1csc(Nc2cccc3ccccc23)n1	-2%	-5%	0%	x	-6%	x
Cc1nc2nc(-c3ccc(Cl)cc3)[nH]n2c(=O)c1C	2.5µM*	6µM*	2.2µM*	-9%	u	u

Source: PubChem BioAssay (National Center for Advancing Translational Sciences (NCATS))
